Measurements from PMC7862700, “An all-to-all approach to the identification of sequence-specific readers for epigenetic DNA modifications on cytosine”.

Legend:
Test in all cases: DAPPL (digital affinity profiling via proximity ligation, sequencing); 10 mM Tris-HCl pH 7.5, 50 mM NaCl, 1 mM DTT, 4% glycerol, room temperature, 30 min; GST-TFs on glutathione beads, 16-mer random dsDNA library, 0.1% formaldehyde crosslink after washing; high values mean tight binding
Details in all cases: protein: recombinant; tags: N-terminal GST; dsDNA, one strand shown
[1] = target: T1, FLI1 (Homo sapiens, UniProt Q01543 1-452)
T1 sequence: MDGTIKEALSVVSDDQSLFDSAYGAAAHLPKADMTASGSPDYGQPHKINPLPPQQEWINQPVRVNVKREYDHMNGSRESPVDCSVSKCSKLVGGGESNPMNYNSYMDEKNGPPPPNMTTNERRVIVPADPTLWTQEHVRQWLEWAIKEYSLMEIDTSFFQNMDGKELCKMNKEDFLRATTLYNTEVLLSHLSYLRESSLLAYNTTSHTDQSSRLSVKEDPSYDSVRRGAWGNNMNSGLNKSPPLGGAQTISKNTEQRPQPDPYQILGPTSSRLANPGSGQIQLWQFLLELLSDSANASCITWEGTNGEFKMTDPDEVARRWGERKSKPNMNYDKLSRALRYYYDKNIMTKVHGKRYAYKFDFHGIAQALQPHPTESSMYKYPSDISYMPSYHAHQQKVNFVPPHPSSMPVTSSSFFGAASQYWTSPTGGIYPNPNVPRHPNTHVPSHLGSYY
Method in brief: (§1)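 Yeast served to express human transcription factors as GST fusions, which were then captured on glutathione beads and labelled with DNA barcodes. Pooled with a tag-only sample, they were incubated with 200 nmole of a 16-mer random double-stranded DNA library for 30 min at room temperature in Tris/NaCl/DTT/glycerol buffer, washed, crosslinked with 0.1% formaldehyde, ligated by proximity, amplified by PCR and sequenced. Dividing each hexamer's read frequency for a factor by its frequency for the tag-only sample gives the binding signal.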

[2] = target: T2, ELK1 (Homo sapiens, UniProt P19419 1-428)
T2 sequence: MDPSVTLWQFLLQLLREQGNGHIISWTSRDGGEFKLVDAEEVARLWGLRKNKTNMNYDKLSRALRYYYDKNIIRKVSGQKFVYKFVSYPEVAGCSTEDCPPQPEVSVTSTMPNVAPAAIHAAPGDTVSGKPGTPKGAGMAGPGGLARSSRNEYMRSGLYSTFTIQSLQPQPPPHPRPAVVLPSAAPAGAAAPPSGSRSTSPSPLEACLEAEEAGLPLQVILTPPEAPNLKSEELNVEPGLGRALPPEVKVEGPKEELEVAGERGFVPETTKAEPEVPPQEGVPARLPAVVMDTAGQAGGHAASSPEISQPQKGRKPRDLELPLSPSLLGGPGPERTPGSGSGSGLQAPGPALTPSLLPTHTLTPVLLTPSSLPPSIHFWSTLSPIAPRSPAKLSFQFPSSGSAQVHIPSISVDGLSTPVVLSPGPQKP
Method in brief: as §1

[3] = target: T3, GABPA (Homo sapiens, UniProt Q06546 1-454)
T3 sequence: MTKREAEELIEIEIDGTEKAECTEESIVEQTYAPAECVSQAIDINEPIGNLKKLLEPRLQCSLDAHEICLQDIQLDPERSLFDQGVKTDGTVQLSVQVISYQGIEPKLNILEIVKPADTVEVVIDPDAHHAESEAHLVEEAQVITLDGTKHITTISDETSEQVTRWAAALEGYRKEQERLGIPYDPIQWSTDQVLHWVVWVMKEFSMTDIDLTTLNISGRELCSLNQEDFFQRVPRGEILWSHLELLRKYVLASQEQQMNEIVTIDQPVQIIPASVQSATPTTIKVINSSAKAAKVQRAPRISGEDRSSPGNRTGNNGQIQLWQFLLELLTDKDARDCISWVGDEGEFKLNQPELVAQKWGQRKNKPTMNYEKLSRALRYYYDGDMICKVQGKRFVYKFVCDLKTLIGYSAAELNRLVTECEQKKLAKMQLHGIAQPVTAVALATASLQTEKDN
Method in brief: as §1

[4] = target: ELF1 (Homo sapiens, UniProt P32519 1-619)
Chain of ELF1 (P32519 whole entry): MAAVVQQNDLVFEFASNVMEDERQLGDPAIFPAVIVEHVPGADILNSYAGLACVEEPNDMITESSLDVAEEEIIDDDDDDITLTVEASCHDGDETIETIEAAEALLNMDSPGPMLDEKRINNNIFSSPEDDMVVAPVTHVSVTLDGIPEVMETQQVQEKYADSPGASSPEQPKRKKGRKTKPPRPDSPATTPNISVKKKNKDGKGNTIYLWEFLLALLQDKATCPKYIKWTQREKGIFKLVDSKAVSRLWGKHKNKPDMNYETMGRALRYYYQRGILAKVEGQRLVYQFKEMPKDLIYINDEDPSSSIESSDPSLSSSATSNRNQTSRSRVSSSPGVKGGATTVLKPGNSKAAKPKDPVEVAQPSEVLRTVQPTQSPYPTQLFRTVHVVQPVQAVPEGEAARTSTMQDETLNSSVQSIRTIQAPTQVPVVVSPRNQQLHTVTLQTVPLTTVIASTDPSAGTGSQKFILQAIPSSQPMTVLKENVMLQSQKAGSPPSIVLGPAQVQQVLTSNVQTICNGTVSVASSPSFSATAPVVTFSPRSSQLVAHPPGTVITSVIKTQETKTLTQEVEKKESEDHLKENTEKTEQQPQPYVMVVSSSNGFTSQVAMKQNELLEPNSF
Method in brief: as §1

[5] = target: T4, EHF (Homo sapiens, UniProt Q9NZC4 1-300)
T4 sequence: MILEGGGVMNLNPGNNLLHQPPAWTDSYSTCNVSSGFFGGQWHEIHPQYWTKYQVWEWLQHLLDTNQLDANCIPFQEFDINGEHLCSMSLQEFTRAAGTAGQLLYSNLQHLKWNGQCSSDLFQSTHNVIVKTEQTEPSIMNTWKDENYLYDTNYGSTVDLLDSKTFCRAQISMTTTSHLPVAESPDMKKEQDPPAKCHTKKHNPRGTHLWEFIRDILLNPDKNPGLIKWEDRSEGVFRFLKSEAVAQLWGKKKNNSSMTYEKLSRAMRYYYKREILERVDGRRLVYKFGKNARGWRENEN
Method in brief: as §1

[6] = target: T5, SPIC (Homo sapiens, UniProt Q8N5J4 1-248)
T5 sequence: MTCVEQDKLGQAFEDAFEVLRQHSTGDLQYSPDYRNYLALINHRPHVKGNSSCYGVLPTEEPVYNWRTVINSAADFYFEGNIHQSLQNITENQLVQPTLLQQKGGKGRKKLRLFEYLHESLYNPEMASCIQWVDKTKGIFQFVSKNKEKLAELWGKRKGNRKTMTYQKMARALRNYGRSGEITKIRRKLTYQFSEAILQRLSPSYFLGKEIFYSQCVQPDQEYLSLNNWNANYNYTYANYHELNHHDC
Method in brief: as §1

[7] = target: ELF4 (Homo sapiens, UniProt Q99607 1-663)
Chain of ELF4 (Q99607 whole entry): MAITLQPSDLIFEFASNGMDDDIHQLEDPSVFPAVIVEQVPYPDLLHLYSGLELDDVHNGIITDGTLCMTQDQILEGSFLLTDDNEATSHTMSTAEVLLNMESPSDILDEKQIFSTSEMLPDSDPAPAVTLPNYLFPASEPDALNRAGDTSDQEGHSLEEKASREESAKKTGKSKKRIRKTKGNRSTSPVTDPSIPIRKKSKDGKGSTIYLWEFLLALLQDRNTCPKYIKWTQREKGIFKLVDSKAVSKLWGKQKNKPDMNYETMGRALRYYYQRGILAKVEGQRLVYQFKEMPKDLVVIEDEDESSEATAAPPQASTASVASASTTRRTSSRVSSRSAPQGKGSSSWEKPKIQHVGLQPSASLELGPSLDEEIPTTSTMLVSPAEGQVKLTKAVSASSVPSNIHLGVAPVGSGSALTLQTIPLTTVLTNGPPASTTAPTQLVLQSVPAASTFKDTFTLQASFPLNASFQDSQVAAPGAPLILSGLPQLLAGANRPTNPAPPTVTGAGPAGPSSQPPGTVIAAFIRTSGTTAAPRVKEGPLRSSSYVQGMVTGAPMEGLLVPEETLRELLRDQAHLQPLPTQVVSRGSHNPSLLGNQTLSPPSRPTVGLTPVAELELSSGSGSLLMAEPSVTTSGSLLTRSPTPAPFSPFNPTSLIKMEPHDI
Method in brief: as §1

[8] = target: T6, ELK4 (Homo sapiens, UniProt P28324-2 1-405)
T6 sequence: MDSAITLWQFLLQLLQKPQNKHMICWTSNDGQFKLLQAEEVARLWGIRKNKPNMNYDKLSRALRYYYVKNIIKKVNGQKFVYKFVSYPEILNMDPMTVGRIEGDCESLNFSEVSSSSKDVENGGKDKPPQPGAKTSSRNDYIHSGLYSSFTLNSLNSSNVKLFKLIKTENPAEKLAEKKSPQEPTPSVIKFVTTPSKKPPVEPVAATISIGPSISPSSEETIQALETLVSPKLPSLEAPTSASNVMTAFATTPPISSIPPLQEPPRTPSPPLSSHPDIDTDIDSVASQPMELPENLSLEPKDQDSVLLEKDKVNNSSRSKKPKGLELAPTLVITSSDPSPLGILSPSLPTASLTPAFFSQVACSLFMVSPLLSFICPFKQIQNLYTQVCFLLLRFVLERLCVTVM
Method in brief: as §1

[9] = target: T7, ETV2 (Homo sapiens, UniProt O00321 1-342)
T7 sequence: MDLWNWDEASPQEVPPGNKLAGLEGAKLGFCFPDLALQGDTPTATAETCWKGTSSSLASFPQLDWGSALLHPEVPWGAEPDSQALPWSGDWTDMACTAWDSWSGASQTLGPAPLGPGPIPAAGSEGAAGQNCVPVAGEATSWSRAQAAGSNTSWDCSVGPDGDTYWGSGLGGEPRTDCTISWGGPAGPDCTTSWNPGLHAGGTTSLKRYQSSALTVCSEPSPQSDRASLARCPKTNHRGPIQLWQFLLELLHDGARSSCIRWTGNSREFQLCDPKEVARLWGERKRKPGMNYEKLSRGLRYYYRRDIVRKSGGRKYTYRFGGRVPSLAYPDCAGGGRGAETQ
Method in brief: as §1

[10] = target: T8, ELF3 (Homo sapiens, UniProt P78545 1-371)
T8 sequence: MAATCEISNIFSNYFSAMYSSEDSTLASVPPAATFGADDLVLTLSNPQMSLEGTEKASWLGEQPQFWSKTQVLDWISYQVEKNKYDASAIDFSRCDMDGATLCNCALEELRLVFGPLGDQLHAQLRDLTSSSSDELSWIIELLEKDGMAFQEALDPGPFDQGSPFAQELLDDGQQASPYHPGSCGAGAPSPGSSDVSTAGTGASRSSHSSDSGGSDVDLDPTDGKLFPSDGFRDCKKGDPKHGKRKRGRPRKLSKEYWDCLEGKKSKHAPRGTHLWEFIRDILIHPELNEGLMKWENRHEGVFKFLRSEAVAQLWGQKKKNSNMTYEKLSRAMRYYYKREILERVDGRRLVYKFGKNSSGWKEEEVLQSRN
Method in brief: as §1

[11] = target: ETV1 (Homo sapiens, UniProt P50549 1-477)
Chain of ETV1 (P50549 whole entry): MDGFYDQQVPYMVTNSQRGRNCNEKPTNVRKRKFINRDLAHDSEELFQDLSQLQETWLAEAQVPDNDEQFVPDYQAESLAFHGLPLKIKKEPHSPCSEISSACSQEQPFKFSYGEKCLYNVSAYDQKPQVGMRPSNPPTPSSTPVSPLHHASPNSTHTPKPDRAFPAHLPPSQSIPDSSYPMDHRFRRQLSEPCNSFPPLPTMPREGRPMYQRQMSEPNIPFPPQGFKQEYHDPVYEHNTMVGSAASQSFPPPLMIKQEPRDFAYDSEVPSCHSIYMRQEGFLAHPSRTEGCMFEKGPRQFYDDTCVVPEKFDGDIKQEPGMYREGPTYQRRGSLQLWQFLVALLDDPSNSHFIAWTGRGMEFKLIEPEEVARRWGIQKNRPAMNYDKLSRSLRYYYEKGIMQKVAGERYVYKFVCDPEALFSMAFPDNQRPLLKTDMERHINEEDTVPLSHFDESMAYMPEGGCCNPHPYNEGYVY
Method in brief: as §1

[12] = target: T9, ETS2 (Homo sapiens, UniProt P15036 1-469)
T9 sequence: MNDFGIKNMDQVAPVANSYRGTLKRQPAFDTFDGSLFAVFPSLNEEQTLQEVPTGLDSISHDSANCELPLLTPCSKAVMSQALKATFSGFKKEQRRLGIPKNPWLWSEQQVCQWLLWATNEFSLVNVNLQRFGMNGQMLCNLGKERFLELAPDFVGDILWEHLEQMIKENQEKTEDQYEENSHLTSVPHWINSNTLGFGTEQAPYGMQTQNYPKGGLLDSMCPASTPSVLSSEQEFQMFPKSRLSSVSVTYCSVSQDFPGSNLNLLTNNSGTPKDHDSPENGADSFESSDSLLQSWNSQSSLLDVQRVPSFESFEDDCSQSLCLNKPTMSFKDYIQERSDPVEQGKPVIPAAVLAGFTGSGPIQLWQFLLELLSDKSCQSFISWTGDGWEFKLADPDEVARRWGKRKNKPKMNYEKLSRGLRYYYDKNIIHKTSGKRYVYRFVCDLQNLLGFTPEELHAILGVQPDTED
Method in brief: as §1

[13] = target: T10, ETV7 (Homo sapiens, UniProt Q9Y603 1-341)
T10 sequence: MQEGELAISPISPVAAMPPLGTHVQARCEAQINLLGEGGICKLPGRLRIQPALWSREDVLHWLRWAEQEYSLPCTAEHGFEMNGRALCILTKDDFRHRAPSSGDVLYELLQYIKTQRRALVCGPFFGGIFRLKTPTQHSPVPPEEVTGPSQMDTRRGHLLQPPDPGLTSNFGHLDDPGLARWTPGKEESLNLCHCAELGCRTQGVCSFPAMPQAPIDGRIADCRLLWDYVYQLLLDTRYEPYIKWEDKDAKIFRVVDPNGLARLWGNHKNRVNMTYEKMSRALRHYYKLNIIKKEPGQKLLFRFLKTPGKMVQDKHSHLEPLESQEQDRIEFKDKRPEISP
Method in brief: as §1

[14] = target: T11, ETV3 (Homo sapiens, UniProt P41162-2 1-143)
T11 sequence: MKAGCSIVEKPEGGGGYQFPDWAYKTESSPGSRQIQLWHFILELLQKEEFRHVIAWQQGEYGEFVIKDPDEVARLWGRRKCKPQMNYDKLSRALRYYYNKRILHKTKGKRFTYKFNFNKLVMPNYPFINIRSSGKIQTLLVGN
Method in brief: as §1

[15] = target: T12, ERF (Homo sapiens, UniProt P50548 1-548)
T12 sequence: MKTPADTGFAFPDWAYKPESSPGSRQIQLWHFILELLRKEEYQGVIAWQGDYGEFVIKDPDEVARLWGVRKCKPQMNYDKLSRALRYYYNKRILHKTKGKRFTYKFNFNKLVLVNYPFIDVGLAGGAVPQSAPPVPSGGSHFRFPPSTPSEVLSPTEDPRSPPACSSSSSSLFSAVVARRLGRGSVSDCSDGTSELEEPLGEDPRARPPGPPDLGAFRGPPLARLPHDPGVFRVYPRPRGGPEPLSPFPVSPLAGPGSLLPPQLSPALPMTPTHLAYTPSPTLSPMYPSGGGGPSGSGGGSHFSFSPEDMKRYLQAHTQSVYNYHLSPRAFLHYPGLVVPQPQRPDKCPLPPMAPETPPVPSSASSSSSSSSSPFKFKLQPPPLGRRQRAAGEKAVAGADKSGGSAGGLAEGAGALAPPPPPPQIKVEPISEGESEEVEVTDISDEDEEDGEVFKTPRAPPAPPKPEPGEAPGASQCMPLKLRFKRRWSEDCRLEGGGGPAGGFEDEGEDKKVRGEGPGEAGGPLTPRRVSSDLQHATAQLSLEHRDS
Method in brief: as §1

[16] = target: T13, ETV3L (Homo sapiens, UniProt Q6ZN32 1-361)
T13 sequence: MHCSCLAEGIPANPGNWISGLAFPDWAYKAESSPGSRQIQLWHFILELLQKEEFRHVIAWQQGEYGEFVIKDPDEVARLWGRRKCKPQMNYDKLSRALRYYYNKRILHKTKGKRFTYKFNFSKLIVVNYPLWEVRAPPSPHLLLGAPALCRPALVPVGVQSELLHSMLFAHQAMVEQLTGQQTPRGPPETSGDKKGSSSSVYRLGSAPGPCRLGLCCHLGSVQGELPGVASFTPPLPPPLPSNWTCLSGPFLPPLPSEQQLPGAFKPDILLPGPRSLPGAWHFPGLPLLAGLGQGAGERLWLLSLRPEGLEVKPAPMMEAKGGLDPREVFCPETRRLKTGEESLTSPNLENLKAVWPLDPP
Method in brief: as §1

[17] = target: ETV6 (Homo sapiens, UniProt P41212 1-452)
Chain of ETV6 (P41212 whole entry): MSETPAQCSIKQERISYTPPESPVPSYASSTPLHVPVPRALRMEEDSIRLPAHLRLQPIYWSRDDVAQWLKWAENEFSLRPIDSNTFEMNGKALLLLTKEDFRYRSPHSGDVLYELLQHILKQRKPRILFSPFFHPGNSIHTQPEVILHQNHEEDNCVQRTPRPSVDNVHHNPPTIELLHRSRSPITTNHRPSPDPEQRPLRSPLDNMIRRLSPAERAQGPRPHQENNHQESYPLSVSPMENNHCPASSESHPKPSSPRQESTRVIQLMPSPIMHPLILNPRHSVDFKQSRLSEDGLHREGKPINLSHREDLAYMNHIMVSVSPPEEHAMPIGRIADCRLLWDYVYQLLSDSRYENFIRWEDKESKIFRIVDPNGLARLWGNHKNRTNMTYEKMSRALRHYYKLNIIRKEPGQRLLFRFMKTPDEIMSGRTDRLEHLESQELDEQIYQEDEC
Method in brief: as §1

Sequence | binding signal [1] | binding signal [2] | binding signal [3] | binding signal [4] | binding signal [5] | binding signal [6] | binding signal [7] | binding signal [8] | binding signal [9] | binding signal [10] | binding signal [11] | binding signal [12] | binding signal [13] | binding signal [14] | binding signal [15] | binding signal [16] | binding signal [17]
AGCTGA | 1.02 fold enrichment (6-mer frequency, TF over GST control) | 1.07 fold enrichment (6-mer frequency, TF over GST control) | 1.01 fold enrichment (6-mer frequency, TF over GST control) | 1.1 fold enrichment (6-mer frequency, TF over GST control) | 1.11 fold enrichment (6-mer frequency, TF over GST control) | 1.14 fold enrichment (6-mer frequency, TF over GST control) | 1.01 fold enrichment (6-mer frequency, TF over GST control) | 1.02 fold enrichment (6-mer frequency, TF over GST control) | 1.08 fold enrichment (6-mer frequency, TF over GST control) | 1.14 fold enrichment (6-mer frequency, TF over GST control) | 1.08 fold enrichment (6-mer frequency, TF over GST control) | 1.04 fold enrichment (6-mer frequency, TF over GST control) | 1.09 fold enrichment (6-mer frequency, TF over GST control) | 1.05 fold enrichment (6-mer frequency, TF over GST control) |  |  | 
GCTAGG | 1.01 fold enrichment (6-mer frequency, TF over GST control) |  |  |  | 1.12 fold enrichment (6-mer frequency, TF over GST control) | 1.03 fold enrichment (6-mer frequency, TF over GST control) | 1.06 fold enrichment (6-mer frequency, TF over GST control) | 1.08 fold enrichment (6-mer frequency, TF over GST control) |  | 1.14 fold enrichment (6-mer frequency, TF over GST control) | 1 fold enrichment (6-mer frequency, TF over GST control) |  |  | 1.03 fold enrichment (6-mer frequency, TF over GST control) | 1.01 fold enrichment (6-mer frequency, TF over GST control) | 1.06 fold enrichment (6-mer frequency, TF over GST control) | 1.07 fold enrichment (6-mer frequency, TF over GST control)
